SMILES strings stand for the structures. “And” between values parts separate entries of the source, which are not always exact repeats. Equal values may be shown once. About 79,000 compounds went through this panel and 15% of them were active in at least one assay; those are over-represented in the sample as a whole. Unmarked numbers belong to inactive results. The source made the active and inactive calls. Cut-off read from the data, not from the text of the source: active = growth inhibition above about 70%; inactive = the rest.

Assay [1] in a line: NCI Yeast Anticancer Drug Screen. Data for the rad50 strain (AID 155).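 Note: 0% = growth of vehicle-only cultures of the same strain.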 Particulars: S. cerevisiae rad50 strain growth inhibition, hits give high values. The method in brief:
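DNA repair mutant yeast, compound exposure, growth read-out; inhibition is taken relative to vehicle.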

The nature of assay [2]: NCI Yeast Anticancer Drug Screen. Data for the mec2-1 strain (AID 157). The following applies: S. cerevisiae mec2-1 strain, hits give high values. The gist of the method:
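Each compound was tested on mec2-1 yeast, a strain altered in DNA damage repair or cell cycle control. Growth inhibition is reported relative to vehicle.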

The nature of assay [3]: NCI Yeast Anticancer Drug Screen. Data for the cln2 rad14 strain (AID 165).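 Note: 0% = growth equal to vehicle treated cultures.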 Particulars: S. cerevisiae cln2 rad14 strain, hits give high values. The gist of the method: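 Test compounds were added to cln2 rad14 yeast cultures; inhibition of growth was then determined by comparison with vehicle treatment.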
A short description of assay [4]: NCI Yeast Anticancer Drug Screen. Data for the bub3 strain (AID 167). Particulars: S. cerevisiae bub3 mutant strain, hits give high values. The method in brief:
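In this screen, a yeast mutant lacking normal mitotic checkpoint function is challenged with compound. Relative growth versus vehicle gives the inhibition value.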

Assay [5] is described as follows: NCI Yeast Anticancer Drug Screen. Data for the mlh1 rad18 strain (AID 175). Particulars: S. cerevisiae mlh1 rad18 strain growth inhibition, hits give high values. The gist of the method:
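Inhibition values reflect reduced growth of mutant yeast versus vehicle-treated controls following compound exposure; the mutations affect DNA damage repair.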

Assay [6] is described as follows: NCI Yeast Anticancer Drug Screen. Data for the sgs1 mgt1 strain (AID 161).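 Note: 0% = growth of cultures given vehicle only.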 The following applies: S. cerevisiae sgs1 mgt1 strain, hits give high values. The method in brief:
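Read-out: growth inhibition vs vehicle controls. Cells: mutant yeast strain deficient in DNA damage repair.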

[7] abbreviates: at 5.0 µM (retest, dose inferred, filed as 0.5).
[8] abbreviates: at 50.0 µM (retest, dose inferred, filed as 5.0).

Consider `O=c1cccccc1[O-].O=c1cccccc1[O-].O=c1cccccc1[O-].[La+3]`, for which the growth inhibition is 87% (active) in assay [1] (setting [7]); 87% (active) in assay [1] (setting [8]); 90.8% (active) in assay [1] (at 50.0 µM); 52% in assay [2] (setting [7]); 52% in assay [2] (setting [8]); 91.8% (active) in assay [2] (at 50.0 µM). Further, the growth inhibition in assay [3] (setting [7]) was 59%; in assay [3] (setting [8]) it was 59%; in assay [3] (at 50.0 µM), 89.8% (active); in assay [4] (setting [7]), 26%; in assay [4] (setting [8]) it was 26%; in assay [4] (at 50.0 µM), 90.7% (active). Also, the growth inhibition was 74% (active) in assay [5] (setting [7]), 74% (active) in assay [5] (setting [8]) and 88.6% (active) in assay [5] (at 50.0 µM).
`Cc1ccc(/C=C2\CCC/C(=C\c3ccc(O)c(CN4CCCCC4)c3)C2=O)cc1`: the growth inhibition in assay [1] (setting [7]) was 16%; in assay [1] (setting [8]) it was 22%; in assay [1] (at 50.0 µM), 6.8%; in assay [2] (setting [7]), 4%; in assay [2] (setting [8]), 15%; in assay [2] (at 50.0 µM), -15.2%. For the same compound, the growth inhibition is 0% in assay [6] (setting [7]); 25% in assay [6] (setting [8]); 70.9% (active) in assay [6] (at 50.0 µM); -34% in assay [4] (setting [7]); 28% in assay [4] (setting [8]); 66.5% in assay [4] (at 50.0 µM). Also, the growth inhibition is 9% in assay [5] (setting [7]), 18% in assay [5] (setting [8]) and 84% (active) in assay [5] (at 50.0 µM).
With `Cc1c[nH]c2nc(C)n(-c3ccccc3)c(=N)c12`, the growth inhibition in assay [1] (setting [7]) was -1%; in assay [1] (setting [8]), 2%; in assay [1] (at 50.0 µM) it was 6.1%; in assay [6] (setting [7]), -3%; in assay [6] (setting [8]), 3%; in assay [6] (at 50.0 µM) it was 2.5%. In addition, the growth inhibition in assay [3] (setting [7]) is 2%; in assay [3] (setting [8]), -8%; in assay [3] (at 50.0 µM), 38%; in assay [4] (setting [7]) it was -3%; in assay [4] (setting [8]) it was -3%; in assay [4] (at 50.0 µM), -6.85%. For the same compound, the growth inhibition in assay [5] (setting [7]) was -2%; in assay [5] (setting [8]) it was -2%; in assay [5] (at 50.0 µM) it was 8.65%.
As to `Cc1ccnc(N)c1`, the growth inhibition was -10.2% and -13.3% and 9.05% in assay [1] (at 50.0 µM); -3.4% and -17.8% and 11.4% in assay [2] (at 50.0 µM); 2.2% and -19.4% and -6.3% in assay [6] (at 50.0 µM); -34.4% and -28.6% and -33.6% in assay [3] (at 50.0 µM); 0.95% and 7.15% and -8.9% in assay [4] (at 50.0 µM); 1.35% and 16.1% and 1.85% in assay [5] (at 50.0 µM).
On to `O=S(=O)(/C=C/c1cccnc1)/C=C/c1cccnc1`, for which the growth inhibition in assay [1] (setting [7]) is 0%; in assay [1] (setting [8]), 2%; in assay [1] (at 50.0 µM), -14.1%; in assay [6] (setting [7]), 1%; in assay [6] (setting [8]), 6%; in assay [6] (at 50.0 µM), 5.3%. Also, the growth inhibition in assay [3] (setting [7]) was 3%; in assay [3] (setting [8]), 10%; in assay [3] (at 50.0 µM), 82.8% (active); in assay [4] (setting [7]) it was -2%; in assay [4] (setting [8]), 3%; in assay [4] (at 50.0 µM), 20.8%. In addition, the growth inhibition in assay [5] (setting [7]) is -4%; in assay [5] (setting [8]), -1%; in assay [5] (at 50.0 µM), 1.25%.
For the compound `Cc1ccc(COCO)c(O)c1`, the growth inhibition in assay [1] (setting [7]) was -1%; in assay [1] (setting [8]), -8%; in assay [1] (at 50.0 µM), -6.7%; in assay [3] (setting [7]) it was -7%; in assay [3] (setting [8]), -3%; in assay [3] (at 50.0 µM), -18.1%. The growth inhibition was -3% in assay [4] (setting [7]); -4% in assay [4] (setting [8]); -0.15% in assay [4] (at 50.0 µM); -1% in assay [5] (setting [7]); -4% in assay [5] (setting [8]); -16.4% in assay [5] (at 50.0 µM).

(Values after PubChem BioAssay (NCI).)
